Hit rate of the full screen: of about 320,000 compounds, about 2,100 (0.66%) were called active. Another 53% or so got no clear call; they are omitted. Calls come from the whole dose curve; as a rule, active = well fitted inhibition curve with a large enough effect in the signal ratio, with a control signal flat (not every such curve was filed as active); inconclusive = small, poorly fitted or top-dose-only effect, or effect the other way, or a change in a side signal; inactive = flat fitted curve, though single readings scatter; the % refers to the signal ratio. Many of the other results were omitted from the sample, so actives are more common in it than they were.
Potency is the fitted concentration of half-maximal effect.

This assay is described as follows: qHTS Assay for Lipid Storage Modulators in Drosophila S3 Cells.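 For cell number change: cells counted by Cell Tracker Red CMTPX staining in the red channel.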 For lipid storage change, negative = inhibition: % is set by controls: 0 for no effect and ±100 for the full control effect. As to conditions: BODIPY lipid droplet fluorescence, 18-24 h, cells fed with added oleic acid; cell number change: measured here: cell count max response; series mostly up to 46.1 µM. Summed up:
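Drosophila S3 cells loaded with oleic acid (400 uM, as added) and compounds at several concentrations; lipid droplets imaged by 488-nm laser-scanning cytometry, 500–530 nm intensity and object ratio to cell channel. Percent activity normalized to 20 uM Triacsin C.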
Take `CCOC(=O)C1CCN(C(=O)CCCn2nc(CC)n3c(cc4occc43)c2=O)CC1`: the Potency result is “inactive” and the cell number change is -12.6%. On the same counts, the results for `CN1CCN(c2ccccc2NC(=O)c2ccc(-c3ccccc3[N+](=O)[O-])o2)CC1` are 6.51 µM (active) and -10.4%. With `CCOc1ccccc1/C=N/n1nnnc1N`, the Potency result was “inactive” and the cell number change was -5.74%.

Consider `Cc1occc1C(=O)N/N=C/c1sc(N2CCOCC2)nc1-c1ccccc1`, for which the Potency entry was “inactive” and the cell number change is -21.3%.

`O=C(N1CCCCC1)C12CC3CC(C1)CC(C(=O)N1CCCCC1)(C3)C2`: the Potency entry was “inactive” and the cell number change is 5%. For the compound `O=C(NNC1CC(=O)N(c2ccc(Cl)cc2)C1=O)c1ccccn1` (stereo unspecified), the Potency entry is “inactive” and the cell number change came out at 6.05%. Take `CC1CCCN(C(=O)CNC(=O)c2sc3ccccc3c2Cl)C1` (stereo unspecified): the cell number change is 11.4% and the lipid storage change, negative = inhibition was 0.306% [at 0.0737 µM] (inactive). For `Cc1ccc(S(=O)(=O)c2cc3c(=O)n4ccccc4nc3n(C3CCCC3)c2=N)cc1`, the Potency result is “inactive” and the cell number change was -1.32%. Taken in the same sequence, the figures for `CCc1ccc(-c2cc(C)no2)cc1S(=O)(=O)NCCc1ccccc1` were “inactive” and 13.1%. Taken in the same sequence, the figures for `Cc1cccc(C(=O)Nc2ccc(C(=O)/C=C/c3ccncc3)cc2)c1` were 6.51 µM (active) and -3.72%.

As for `Cc1cc(C)n(CC(O)CN2C(=O)NC(C)(C)C2=O)n1` (stereo unspecified), the Potency entry is “inactive” and the cell number change was 7.08%. With `CCOCCCNC(c1ccccc1)c1ccncc1` (stereo unspecified), the Potency entry is “inactive” and the cell number change came to 7.02%. On the same counts, the results for `O=C(C1CCC1)N1CCc2cc(S(=O)(=O)N3CCN(c4ccccn4)CC3)ccc21` are “inactive” and -12.3%.

For the compound `CN(Cc1ccccc1)C(=O)COC(=O)c1ccc2ccccc2n1`, the Potency entry was “inactive” and the cell number change amounted to 15.9%. Taken in the same sequence, the figures for `C[C@@H](NC(=O)c1nc[nH]c1C(=O)NCC(=O)OC(C)(C)C)c1ccccc1` were “inactive” and 2.99%. Consider `CCc1nc(SCC(=O)NCc2ccco2)c2c(=O)n(C)c(=O)n(C)c2n1`, for which the Potency entry is “inactive”.

Take `COc1ccc(CC(=O)Nc2cccc(S(=O)(=O)N3CCCCC3)c2)cc1`: the Potency entry was “inactive” and the cell number change stood at -18.3%. On to `CCCCNC(=O)[C@]1(C)CCC[C@@]2(C)C3CC[C@@]4(C)C[C@]3(CCC21)CC4=O` (stereo partly specified), for which the Potency is 0.651 µM (active) and the cell number change stood at -24.2%.

Consider `CCOC(=O)CN1NC2(CCCCCCC2)NC1=S`, for which the Potency entry was “inactive” and the cell number change is 26.5%. Taken in the same sequence, the figures for `COc1ccc(OC)c(CN2CCN(C(=O)CNC(=O)c3ccc(C(C)(C)C)cc3)CC2)c1` were 1.46 µM (active) and -27.4%.

Turning to `Cc1cccc(N2CC3=C(C2=O)C(c2ccccc2)NC(=O)N3C)c1` (stereo unspecified), the Potency entry is “inactive” and the cell number change was 28.8%. On to `COc1ccc(N2CCN(C(=O)CSc3ccc(C)cc3)CC2)cc1`, for which the Potency entry is “inactive” and the cell number change was 6.76%. On the same counts, the results for `CCOc1ccc(NC(=O)CSc2nnc(CNC(=O)c3ccco3)o2)cc1` are “inactive” and 12.8%. Taken in the same sequence, the figures for `COc1ccc(-n2ncc3c(NCc4cccnc4)ncnc32)cc1` were “inactive” and -6.4%. `CCOc1ccc(NC(N)=O)cc1`: the Potency entry was “inactive” and the cell number change stood at 1.62%.

Consider `COc1ccc([C@@H]2[C@@H]3C(=O)N(C(C)(C)C)C(=O)[C@@H]3[C@]3(C)C(=O)N(c4ccc(C(F)(F)F)cc4)C(=O)N23)cc1`, for which the Potency entry was “inactive” and the cell number change is 14.7%. On the same counts, the results for `COc1ccc(S(=O)(=O)N(C)CC(=O)Nc2ccc3c(c2)OCO3)cc1` are “inactive” and -1.44%. On the same counts, the results for `Cc1c(NC(=O)C(C)N2C(=O)C3CCCCC3C2=O)c(=O)n(-c2ccccc2)n1C` (stereo unspecified) are “inactive” and 9.88%. `CCC(C(=O)Nc1cccnc1)n1c(=O)[nH]c2ccccc2c1=O` (stereo unspecified): the Potency is 18.4 µM (active) and the cell number change was -16%. On to `CCN(CC)c1nc(SCC(=O)O)nc(N(CC)CC)n1`, for which the Potency entry is “inactive”.

Turning to `Cc1ccc(NC(=O)CN2CCN(Cc3ccccc3)CC2)cc1`, the Potency result is “inactive”. Take `O=C(CC1C(=O)NC2CCCCC2N1C(=O)c1ccc(F)cc1)Nc1ccccc1` (stereo unspecified): the Potency was 29.1 µM (active) and the cell number change stood at 18%. On to `Cc1ccc(OCC(=O)Nc2ccc(S(=O)(=O)N3CCOCC3)cc2)c(C)c1`, for which the Potency result is “inactive” and the cell number change was determined as 25.8%.

Take `O=C(NCCN1CCOCC1)c1cccn2c(=O)c3c4c(sc3nc12)CCCC4`: the Potency entry was “inactive” and the cell number change was found to be -12.5%. With `CCOCCCNC(=O)c1cccs1`, the Potency was 6.51 µM (active) and the cell number change was 17.5%. On the same counts, the results for `COc1cc2c(cc1OC)CN(C(=O)Nc1ccccc1)CC2` are “inactive” and 6.01%. On to `CCN1CCN(c2ccccc2NC(=O)C(C)Oc2ccc(C(C)=O)cc2)CC1` (stereo unspecified), for which the Potency was 18.4 µM (active) and the cell number change was found to be -13.7%.

For `COc1ccc(NC(=O)CCCNC(=O)Cn2cnc3sc(C)c(C)c3c2=O)cc1OC`, the Potency result is “inactive” and the cell number change was found to be 19.7%. Consider `C=CCn1c(SCc2nc3ccccc3nc2C)nnc1-c1ccoc1C`, for which the Potency entry is “inactive” and the cell number change is -18.3%. With `CC(=O)Nc1ccc(C(=O)Nc2nc(-c3ccccn3)cs2)cc1`, the Potency entry was “inactive”. Turning to `Cn1c(C(=O)NCC2CCCO2)cc2oc3ccccc3c21` (stereo unspecified), the Potency is 0.58 µM (active) and the cell number change is -14.1%. On to `CCCn1c(SCCN2CCOCC2)nc2c1c(=O)n(C)c(=O)n2C`, for which the Potency entry was “inactive”. Regarding `COc1cccc(CC(=O)Nc2nc3c(s2)C(=O)CC(C)(C)C3)c1`, the Potency result is “inactive”.

Turning to `CCN1CCN(c2cc(C)nc(-c3ccccc3O)n2)CC1`, the Potency result is “inactive” and the cell number change turned out to be 0.893%.

As to `COc1cc(/C=C/C(=O)NC2CCCCC2)cc(OC)c1OC`, the Potency entry was “inactive” and the cell number change was 1.65%. Taken in the same sequence, the figures for `NS(=O)(=O)c1ccc(NC(=O)CSC2=NC(=O)C(c3ccccc3)C(=O)N2)cc1` (stereo unspecified) were “inactive” and -0.978%.
